Screens from PubChem BioAssay.
Only some compounds are listed: those with a hit (about 2.8% of all), similar ones and a draw of the others.
KKLEB tox: counter-screen for CF NF-kB inhibitors: cytotoxicity; KKLEB CF airway cells viability, ATPlite luminescence, overnight; active compounds read low; cells stimulated with P. aeruginosa culture filtrate; activity change (cytotoxicity), % at 5 µM; 360,000 compounds, 0.36% hits;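 active = corrected activity change at or below -50% at 5 µM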
Beta2AR agonist: activates human beta-2 adrenergic receptor causing internalization | P07550 | Am2.2-beta2AR cells, FAP receptor internalization, flow cytometry | response, % (test concentration not listed) | 340,000 compounds, 0.43% hits;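 active = response above a set limit, near 3 SD of response in nonfluorescent compounds, cut at about 42% in these data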
Target sequence (P07550 whole entry, looked up): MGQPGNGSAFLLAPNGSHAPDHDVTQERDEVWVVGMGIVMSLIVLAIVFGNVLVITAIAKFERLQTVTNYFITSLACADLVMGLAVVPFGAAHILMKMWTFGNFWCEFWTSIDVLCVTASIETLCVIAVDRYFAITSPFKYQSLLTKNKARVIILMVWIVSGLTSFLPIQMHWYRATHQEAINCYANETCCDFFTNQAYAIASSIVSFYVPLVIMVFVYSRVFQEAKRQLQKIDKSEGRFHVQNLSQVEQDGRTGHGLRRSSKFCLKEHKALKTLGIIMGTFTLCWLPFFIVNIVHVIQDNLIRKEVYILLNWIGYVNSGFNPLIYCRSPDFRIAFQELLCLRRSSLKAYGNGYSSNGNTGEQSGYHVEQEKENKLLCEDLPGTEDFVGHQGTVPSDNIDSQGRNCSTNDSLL
CF NFkB inh: cystic fibrosis NF-kB activation inhibition; KKLEB NF-kB-GFP reporter, PAF-induced, GFP fluorescence overnight; inhibition, % at 5 µM; 360,000 compounds, 0.86% hits; AID 588850;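 active = at least 50% inhibition at 5 µM, scaled per plate between neutral and stimulator controls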;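 also: PAF is a Pseudomonas aeruginosa culture filtrate used as stimulus; plate controls were PAF-stimulated DMSO wells for no effect and unstimulated DMSO wells for full effect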
MITF TRPM1 inh: reduces MITF-dependent TRPM1 promoter luciferase signal. SK-MEL-5 TRPM1 promoter luciferase, 24 h. inhibition, % at 12.5 µM. 330,000 compounds, 0.83% hits. AID 488899;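 active = mean inhibition across replicates of 60% or more, whatever share of single replicates reaches that level; inconclusive = some that reach 60%, reason not given; inactive = mean inhibition across replicates below 60%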
HIF-2a block: blocks HIF-2a reporter activity | AID 624352 | inhibition, % at 18.8 µM | 786-0 RCC cells HIF-2a reporter, luciferase luminescence, overnight | 360,000 compounds, 0.72% hits;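 active = inhibition of the luminescence signal of 40% or more relative to plate controls, in a single-dose primary screen at 18.75 µM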
Peg3 prom inh: Peg3 promoter activity inhibition; HeLa PEG-Prom luciferase reporter, luminescence, overnight; inhibition, % at 20 µM; 360,000 compounds, 1.7% hits; AID 588405;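 active = inhibition of at least 50% at 20 µM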
The depositor's hits bear a star; ? = inconclusive; nt = no result given; ! = not confirmed by another sample.

SMILES | KKLEB tox | Beta2AR agonist | CF NFkB inh | MITF TRPM1 inh | HIF-2a block | Peg3 prom inh
COC(=O)c1cnc(Nc2nc(C(N)Cc3ccccc3)cs2)nc1C(F)(F)F (stereo unspecified) | -13.8 | nt | -3.6 | nt | -15.1 | 52.0*
C(=N\Nc1nncc2ccccc12)/c1ccccn1 | -28.8 | -6.4 | 66.4* | 48.1 | -45.3 | 19.5
CCOC(=O)/C=C/C(=O)Nc1ccc(Oc2ccccc2)cc1 | -4.9 | -6.2 | -34.8 | 6.9 | 33.6 | 53.9*
CCOc1cc(/C=C/C(=O)Nc2ccc(C(=O)NCCN(CC)CC)cc2)ccc1OCC(C)C | -33.7 | 24.6 | 12.9 | 83.2* | 21.1 | 104.0*
CCCCN(C)CC(O)Cn1cc(/C=C/C(=O)c2cccs2)c2ccccc21 (stereo unspecified) | -27.6 | -36.3 | -29.3 | 90.4* | -28.3 | 43.7
Cc1cc(-c2cccnc2)c(C#N)c(SCc2cccc(F)c2)n1 | -61.8* | -9.9 | 54.4* | 2.5 | 14.4 | 11.7
Clc1ccc(-c2nc3c4ccccc4ccn3c2Cc2ccsc2)cc1 | nt | nt | nt | nt | -89.8 | nt
O=C1/C(=C\c2ccccc2)CN(C(=O)CCN2CCCCC2)C/C1=C/c1ccccc1 | -53.6* | 17.7 | 90.9* | 109.4* | 89.6* | 97.0*
Cc1ccc(/C=C2\SC(=S)N(CCCC(=O)Nc3ccccc3C(=O)O)C2=O)cc1 | 12.9 | 4.8 | 0.5 | 21.0 | 87.4* | 46.5
O=S(=O)(Nc1cc(C(F)(F)F)ccc1N1CCOCC1)c1ccc2ccccc2c1 | -4.5 | 2.1 | 23.2 | -5.2 | 21.5 | 50.5*
COc1cc(/C=N/NC(=O)CCn2cnc(-c3ccccc3)c2-c2ccccc2)ccc1O | 4.0 | 12.4 | -8.5 | 1.9 | 20.1 | 53.1*
O=C(/C=C/c1ccc(N2CCCCC2)c([N+](=O)[O-])c1)c1ccc(O)cc1 | -12.7 | -7.3 | 10.7 | -14.5 | -224.5 | -107.1
CN1C(=O)/C(=C/c2cc(N=Nc3ccccc3)ccc2O)SC1=S | -52.4* | 18.9 | 74.3* | 15.8 | -55.6 | 16.4
O=C1/C(=C/c2ccc([N+](=O)[O-])cc2)C=C(c2ccccc2)N1c1ccccc1 | -1.7 | 4.6 | -18.3 | 3.2 | -57.0 | 15.3
CCOc1ccc(/C=C2\SC(=S)N(CCCC(=O)NCCCN3CCOCC3)C2=O)cc1 | -11.7 | 3.1 | 4.8 | 57.2 | 70.8* | 68.2*
CC(=O)Nc1ccc(C(=O)N/N=C/c2cc(Br)cc(Br)c2O)cc1 | -9.8 | 13.0 | 27.5 | 22.4 | -1.2 | 27.3
Cc1c(CN2CCC(C(=O)Nc3cccc(-c4cccc(Cl)c4)c3)CC2)cnn1C | -14.1 | 6.4 | 13.3 | -3.7 | 15.6 | 69.4*
CCc1nc2c(OCC(=O)N3CCOCC3)cccn2c1N(C)C(=O)COc1ccccc1 | 0.3 | nt | 5.4 | nt | 11.9 | -8.5
Cc1cc(C)cc(NC(=O)NCC2CCN(Cc3cc(C)ccc3C)CC2)c1 | -17.5 | 23.3 | 6.3 | 3.8 | 21.8 | 84.3*
Cc1ccccc1Cn1cc(NC(=O)c2cc(-c3cccs3)on2)cn1 | -53.6* | 4.2 | 45.8 | 1.1 | -25.9 | 11.9
COc1ccc(/C=C2/SC(=S)N(CCCC(=O)Nc3ccccc3C(=O)O)C2=O)cc1 | -13.5 | 5.1 | -4.2 | 40.6 | 90.6* | 47.9
Cc1cc(NC(=O)CSc2nc(-c3cccs3)cc(C(F)(F)F)n2)no1 | -24.3 | -4.4 | 28.7 | 33.8 | 21.0 | 34.2
OC(CNc1ccnc2cc(Cl)ccc12)CNC1CCCCC1 (stereo unspecified) | -3.5 | 19.7 | -6.8 | 90.9* | -29.8 | 99.6*
CC(C)(C)NNC(=S)Nc1cccc(C(F)(F)F)c1 | 7.6 | -6.9 | -4.1 | -8.8 | 13.8 | -3.8
Cc1cc2nc(NCCCO)n(CC(=O)c3cc(C(C)(C)C)c(O)c(C(C)(C)C)c3)c2cc1C | -44.3 | 27.8 | 41.2 | -6.9 | -7.6 | 94.3*
SMILES | KKLEB tox | Beta2AR agonist | CF NFkB inh | MITF TRPM1 inh | HIF-2a block | Peg3 prom inh
C[C@@H]1O[C@H](C2CCCC2)CC2=C1C(=O)OC(C)(C)O2 | nt | nt | nt | nt | 5.7 | nt
Cc1ccc(-c2csc3ncnc(SCC(N)=O)c23)cc1 | 6.1 | -3.7 | 23.2 | -8.0 | 11.2 | 18.9
CC(=O)N[C@@H]1C=C[C@@H](CC(=O)NCc2ccc(Cl)cc2)O[C@@H]1CO | nt | nt | nt | nt | 2.8 | nt
CC1(C)C[C@H](O)[C@]2(CO)[C@H](O)C[C@]3(C)C(=CCC4[C@@]5(C)CC[C@H](O)C(C)(C)C5CC[C@]43C)[C@@H]2C1 (stereo partly specified) | -65.4* | 11.0 | 69.1* | 10.7 | 12.4 | 95.2*
C[C@H](CO)N1C[C@H](C)[C@@H](CN(C)S(=O)(=O)c2ccccc2C#N)OCc2cnnn2CCCC1=O | 6.5 | nt | -1.8 | nt | 1.0 | -3.3
Cc1ccc(-c2nc3ccc(Cl)cn3c2Cc2cccc(F)c2)cc1 | -32.3 | nt | 1.5 | nt | -210.2 | -182.7
Cc1ccc2ccc(C(Nc3ccccc3)c3ccccc3)c(O)c2n1 (stereo unspecified) | nt | nt | nt | nt | -65.7 | nt
Nc1nc(-c2ccc(F)cc2)cc(C(F)(F)F)n1 | -15.1 | -5.1 | 22.7 | 14.9 | 7.4 | -13.1
O=C(CSCc1ccc(Cl)cc1)Nc1ccc(-c2nnc(-c3ccccc3)o2)cc1 | -41.9 | 16.1 | 39.6 | 13.8 | -2.5 | 51.1*
O=C(NCc1ccc(C(F)(F)F)cc1)c1ccc(-c2ccc(F)c(F)c2)c2ccoc12 | 3.3 | nt | -2.3 | nt | -18.6 | -6.1
C=CCOC(=O)C1=C(C)NC(SCC(=O)NC(=O)OCC)=C(C#N)C1c1cccnc1 (stereo unspecified) | 12.4 | 56.8*! | -15.4 | -0.6 | -9.4 | 0.2
CCc1ccc2c(c1)C(=O)C(=O)N2CCS(=O)(=O)c1ccccc1 | -6.9 | 2.6 | 29.2 | 4.2 | -11.9 | -1.4
CC1=C(C(=O)N(C(C)C)C(C)C)CC(CC(=O)NCCc2ccccn2)C(=O)N1Cc1ccc(C(C)(C)C)cc1 (stereo unspecified) | -6.8 | nt | 0.1 | nt | 1.2 | 8.5
CC(C)c1ccc(NC(=O)Nc2nc(C(N)COCc3ccccc3)cs2)cc1 (stereo unspecified) | -4.6 | nt | -13.4 | nt | 26.2 | 110.0*
CC(=NNc1ccc2ccccc2n1)c1ccccc1O | -37.1 | -1.8 | -34.9 | nt | 43.4* | 36.6
O=C(C[C@H]1C/C=C\CC[C@@H](Cc2ccc(F)cc2)C(=O)O[C@@H](c2ccccc2)CNC1=O)N[C@@H](CO)Cc1ccccc1 | -8.8 | -1.9 | -3.9 | -5.4 | -0.9 | 88.5*
CC(C)OC(=O)N(C)C[C@@H]1OCc2cnnn2CCCC(=O)N([C@@H](C)CO)C[C@@H]1C | 2.4 | nt | -10.2 | nt | 13.0 | -3.4
CC1(C)OC(=O)C2=C(C[C@@H](CCOCc3ccccc3)O[C@H]2c2ccc(F)cc2)O1 | 0.7 | nt | 7.9 | nt | 10.2 | 10.3
COc1ccc(CCNC(=O)C(=O)c2cn(CC(=O)N3CCCC3)c3ccccc23)cc1OC | 6.8 | nt | -26.3 | nt | 3.5 | -9.8
O=C(C[C@H]1C/C=C\CC[C@@H](Cc2ccc(F)cc2)C(=O)O[C@H](c2ccccc2)CNC1=O)N[C@H](CO)Cc1ccccc1 | -41.3 | 5.7 | 11.3 | 3.2 | 4.4 | 81.4*
CCCCN(C=O)c1c(CC)nc2c(OCc3ccc(S(C)(=O)=O)cc3)cccn12 | 2.0 | nt | 3.8 | nt | 8.0 | 7.5
Cc1ccc(C(C(=O)NC2CCCCC2)N2CCOCC2)cc1 (stereo unspecified) | 1.2 | 10.7 | -5.6 | -9.9 | -90.8 | -36.4
